Experimental data published in PubChem BioAssay (NCATS).
Records with an inconclusive call do not appear. Where a call stands in place of a potency, no number is given. A number with no mark means an inactive call. The source made the active and inactive calls. Calls follow the shape of the dose curve; as a rule, active = well fitted cell-killing curve with a large enough effect; inconclusive = small, poorly fitted or top-dose-only effect, or effect the other way; inactive = no such curve, though single readings can be large or run the other way.

Key:
[1] = Quantitative High-Throughput drug screen in 47 multiple myeloma cell lines against the NCATS MIPE library collection: OCIMY1_PLB cell viability assay (AID 1918979); also: nearly all actives have a fitted effect of over 35% in size
How it was run: (§1)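 ATP-based luminescence (CellTiter-Glo, 5 min RT incubation) quantified surviving cells following two days' treatment with MIPE 4.0 agents at 37 °C, 5% CO2.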

[2] = Quantitative High-Throughput drug screen in 47 multiple myeloma cell lines against the NCATS MIPE library collection: MM1R_ATCC cell viability assay (AID 1918981); also: nearly all actives have a fitted effect of over 35% in size
How it was run: as §1

[3] = Quantitative High-Throughput drug screen in 47 multiple myeloma cell lines against the NCATS MIPE library collection: KMS28PE_JCRB cell viability assay (AID 1918983); also: nearly all actives have a fitted effect of over 35% in size
How it was run: as §1

[4] = Quantitative High-Throughput drug screen in 47 multiple myeloma cell lines against the NCATS MIPE library collection: L363_DSMZ cell viability assay (AID 1918984); also: nearly all actives have a fitted effect of over 40% in size
How it was run: as §1

[5] = Quantitative High-Throughput drug screen in 47 multiple myeloma cell lines against the NCATS MIPE library collection: OCIMY5_PLB cell viability assay (AID 1918988); also: nearly all actives have a fitted effect of over 65% in size
How it was run: as §1

[6] = Quantitative High-Throughput drug screen in 47 multiple myeloma cell lines against the NCATS MIPE library collection: SKMM1_PLB cell viability assay (AID 1919863); details: SKMM1 myeloma viability, CellTiter-Glo ATP, 48 h; viability: active compounds read low; also: nearly all actives have a fitted effect of over 35% in size
How it was run: as §1

[7] = Quantitative High-Throughput drug screen in 47 multiple myeloma cell lines against the NCATS MIPE library collection: U266_ATCC cell viability assay (AID 1919864); also: nearly all actives have a fitted effect of over 35% in size
How it was run: as §1

[8] = Quantitative High-Throughput drug screen in 47 multiple myeloma cell lines against the NCATS MIPE library collection: XG6_PLB cell viability assay (AID 1919865); also: nearly all actives have a fitted effect of over 40% in size
How it was run: as §1

[9] = Quantitative High-Throughput drug screen in 47 multiple myeloma cell lines against the NCATS MIPE library collection: XG1_PLB cell viability assay (AID 1919866); also: nearly all actives have a fitted effect of over 35% in size
How it was run: as §1

[10] = Quantitative High-Throughput drug screen in 47 multiple myeloma cell lines against the NCATS MIPE library collection: VP6_DJ cell viability assay (AID 1919867); also: nearly all actives have a fitted effect of over 40% in size
How it was run: as §1

[11] = Quantitative High-Throughput drug screen in 47 multiple myeloma cell lines against the NCATS MIPE library collection: PCM6_Riken cell viability assay (AID 1919870); also: nearly all actives have a fitted effect of over 30% in size
How it was run: as §1

[12] = Quantitative High-Throughput drug screen in 47 multiple myeloma cell lines against the NCATS MIPE library collection: OPM2_DSMZ cell viability assay (AID 1919872); also: nearly all actives have a fitted effect of over 30% in size
How it was run: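 Primary qHTS used for cherry-picking: cells at 500/well, library compounds for 48 h (37C, 5% CO2), luminescent ATP assay.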

[13] = Quantitative High-Throughput drug screen in 47 multiple myeloma cell lines against the NCATS MIPE library collection: KMS34_JCRB cell viability assay (AID 1918985); also: nearly all actives have a fitted effect of over 40% in size
How it was run: as §1

[14] = Quantitative High-Throughput drug screen in 47 multiple myeloma cell lines against the NCATS MIPE library collection: OPM1_PLB cell viability assay (AID 1918989); also: nearly all actives have a fitted effect of over 40% in size
How it was run: as §1

[15] = Quantitative High-Throughput drug screen in 47 multiple myeloma cell lines against the NCATS MIPE library collection: PE2_PLB cell viability assay (AID 1919869); also: nearly all actives have a fitted effect of over 35% in size
How it was run: as §1

[16] = Quantitative High-Throughput drug screen in 47 multiple myeloma cell lines against the NCATS MIPE library collection: RPMI8226_ATCC cell viability assay (AID 1919871); also: nearly all actives have a fitted effect of over 30% in size
How it was run: as §1

[17] = Quantitative High-Throughput drug screen in 47 multiple myeloma cell lines against the NCATS MIPE library collection: LP1_DSMZ cell viability assay (AID 1918982); also: nearly all actives have a fitted effect of over 35% in size
How it was run: as §1

[18] = Quantitative High-Throughput drug screen in 47 multiple myeloma cell lines against the NCATS MIPE library collection: OCIMY7_PLB cell viability assay (AID 1918987); details: OCI-MY7 myeloma viability, CellTiter-Glo ATP, 48 h; viability (% of DMSO): at 45.8 µM (top of the series); also: nearly all actives have a fitted effect of over 65% in size
How it was run: as §1

[19] = Quantitative High-Throughput drug screen in 47 multiple myeloma cell lines against the NCATS MIPE library collection: UTMC2_PLB cell viability assay (AID 1919868); details: CellTiter-Glo ATP luminescence, 48 h; viability (% of DMSO control): at 45.8 µM (top of the series); also: nearly all actives have a fitted effect of over 55% in size
How it was run: as §1
Potency is read from the fitted curve at half-maximal effect.

CC(C)Oc1ccc(C(=O)N[C@H](CNC(=O)CN(C)C)Cc2ccc(-c3cn4cccc([C@H](C)O)c4n3)cc2)cc1Cl
Potency [1]: 2.64 µM (active) | Potency [2]: 590 nM (active) | Potency [3]: 590 nM (active) | Potency [4]: 83.3 nM (active) | Potency [5]: 418 nM (active) | Potency [6]: 296 nM (active) | Potency [7]: 20.9 µM (active) | Potency [8]: 105 nM (active) | Potency [9]: 148 nM (active) | Potency [10]: 5.26 µM (active) | Potency [11]: 23500 nM (active) | Potency [12]: 1.48 µM (active)

Cc1cn([C@@H]2O[C@H](CO)[C@@H](O)[C@H]2F)c(=O)[nH]c1=O
Potency [1]: inactive | Potency [2]: inactive | Potency [3]: inactive | Potency [13]: inactive | Potency [14]: inactive | Potency [9]: inactive | Potency [10]: 14.8 µM (active) | Potency [15]: inactive | Potency [16]: inactive | Potency [12]: inactive

C=CC(=O)Nc1cccc(Nc2nc(NC3CCC(N(C)C)CC3)nc3c2ncn3C(C)C)c1 (centres undefined)
Potency [1]: 4.69 µM (active) | Potency [2]: 187 nM (active) | Potency [17]: 0.372 µM (active) | Potency [3]: 469 nM (active) | Potency [18]: 74.3 nM (active) | Potency [5]: 52.6 nM (active) | Potency [14]: 469 nM (active) | Potency [7]: 0.296 µM (active) | Potency [8]: 16.6 nM (active) | Potency [9]: 105 nM (active) | Potency [10]: 0.235 µM (active) | Potency [19]: 132 nM (active) | Potency [15]: 0.209 µM (active) | Potency [11]: 209 nM (active) | Potency [16]: 1.05 µM (active)

CC(Oc1ccc(O)cc1)(P(=O)(O)O)P(=O)(O)O
Potency [1]: inactive | Potency [17]: inactive | Potency [3]: inactive | Potency [4]: inactive | Potency [13]: inactive | viability [6]: 108% | Potency [8]: inactive | Potency [9]: inactive | Potency [15]: 2.35 µM (active) | Potency [11]: inactive | Potency [16]: inactive | Potency [12]: inactive

C#C[C@]1(O)CC[C@@H]2[C@@H]3CCC4=CC(=O)CC[C@@H]4[C@H]3CC[C@@]21CC
Potency [1]: inactive | Potency [2]: inactive | Potency [3]: inactive | Potency [4]: 8.3 nM (active) | Potency [13]: inactive | Potency [18]: inactive | Potency [5]: 18700 nM (active) | Potency [7]: inactive | Potency [8]: inactive | Potency [19]: inactive | Potency [15]: inactive | Potency [11]: inactive | Potency [12]: inactive

C[C@H](NCc1ccc2c(c1)nc(NC(=O)c1ccc(-c3cn[nH]c3)s1)n2CCc1ccccc1)C(C)(C)C
Potency [1]: 1.87 µM (active) | Potency [2]: 1660 nM (active) | Potency [3]: 2350 nM (active) | Potency [4]: 469 nM (active) | Potency [13]: 1.05 µM (active) | Potency [18]: 418 nM (active) | Potency [14]: 1180 nM (active) | Potency [7]: 1.48 µM (active) | Potency [9]: 743 nM (active) | Potency [10]: 0.526 µM (active) | Potency [19]: 935 nM (active) | Potency [15]: 1.05 µM (active) | Potency [11]: 418 nM (active) | Potency [16]: 2.96 µM (active)

C[C@@H]1CC[C@@]2(OC1)OC1CC3C4CC=C5CC(O)CCC5(C)C4CCC3(C)C1[C@@H]2C (some centres undefined)
Potency [1]: inactive | Potency [17]: inactive | Potency [3]: inactive | Potency [4]: inactive | Potency [14]: inactive | viability [6]: 155% | Potency [15]: inactive | Potency [11]: inactive | Potency [16]: inactive | Potency [12]: inactive

C[C@@H]1[C@H](C)CC[C@]2(C(=O)O)CC[C@]3(C)C(=CC[C@@H]4[C@@]5(C)C[C@@H](O)[C@H](O)[C@@](C)(CO)[C@H]5CC[C@]43C)[C@@H]12
Potency [1]: inactive | Potency [2]: inactive | Potency [17]: inactive | Potency [3]: inactive | Potency [13]: inactive | Potency [5]: inactive | Potency [14]: inactive | Potency [8]: inactive | Potency [9]: inactive | Potency [10]: inactive | Potency [19]: inactive | Potency [15]: inactive | Potency [11]: inactive | Potency [12]: inactive

CC(=O)OCC(=O)[C@@]1(O)CC[C@H]2[C@@H]3CCC4=CC(=O)CC[C@]4(C)[C@@H]3C(=O)C[C@@]21C
Potency [1]: inactive | Potency [17]: inactive | Potency [3]: inactive | Potency [4]: inactive | Potency [13]: inactive | Potency [14]: inactive | viability [6]: 120% | Potency [7]: inactive | Potency [8]: inactive | Potency [9]: inactive | Potency [15]: inactive | Potency [11]: inactive | Potency [16]: inactive | Potency [12]: inactive

OC[C@@H](O)[C@@H](O)[C@H](O)[C@@H](O)CO
Potency [1]: inactive | Potency [2]: inactive | Potency [17]: inactive | Potency [14]: inactive | viability [6]: 122% | Potency [8]: inactive | Potency [10]: inactive | Potency [15]: inactive | Potency [11]: inactive | Potency [16]: inactive | Potency [12]: inactive

O=C1NC(O)CCN1[C@@H]1O[C@H](CO)[C@H](O)[C@H]1O (some centres undefined)
Potency [1]: inactive | Potency [2]: inactive | Potency [17]: 5.9 µM (active) | Potency [3]: inactive | Potency [14]: inactive | viability [6]: 122% | Potency [7]: inactive | Potency [9]: 11800 nM (active) | Potency [15]: inactive | Potency [12]: inactive

COc1cc(OC)c(NC(=O)Nc2cc(C)on2)cc1Cl
Potency [1]: inactive | Potency [2]: inactive | Potency [17]: inactive | Potency [4]: inactive | Potency [14]: inactive | viability [6]: 145% | Potency [8]: inactive | Potency [9]: inactive | Potency [15]: inactive | Potency [11]: inactive

CCN(C(=O)c1c(O)c2c(Cl)cccc2n(C)c1=O)c1ccccc1
Potency [1]: inactive | Potency [2]: inactive | Potency [17]: inactive | Potency [3]: inactive | Potency [4]: inactive | Potency [5]: inactive | Potency [14]: inactive | Potency [7]: inactive | Potency [8]: inactive | Potency [9]: inactive | Potency [15]: inactive | Potency [11]: inactive | Potency [16]: inactive | Potency [12]: inactive
